# Source: PubChem BioAssay (NCATS)
# Several values for one entry are separate records, joined by “and”; a condition that tells them apart may be missing. Equal values may be shown once. Inconclusive results are not listed. A call without a number means that no potency is given here. Activity calls are given as the source filed them. The call rests on the fitted dose curve; in most records, active means well fitted curve in the direction sought with a large enough effect; inconclusive means small, poorly fitted or top-dose-only effect, or another doubt; inactive means no such curve, though single readings can be large; an effect the other way counts as inactive or inconclusive.
# Assays:
# [1] = qHTS of pediatric cancer cell lines to identify multiple opportunities for drug repurposing: Confirmatory screen for Rh41 cells (AID 1347123);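 further: 48 h compound exposure; nearly all actives have a fitted effect of over 60% in size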; further: potency means the concentration at half of the fitted maximal effect
# How it was run: (§1)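 Viability after 48 h compound treatment at 37C, 500-1,000 cells/well, read as ATP luminescence with CellTiter-Glo. Primary screens used 11-point (MIPE, 0.78 nM-46 µM) or 8-point (NPC, 0.59 nM-46 µM) final concentrations; follow-up screens used 11-point dilutions.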
# [2] = qHTS of pediatric cancer cell lines to identify multiple opportunities for drug repurposing: Confirmatory screen for Rh18 cells (AID 1347125); further: nearly all actives have a fitted effect of over 55% in size; further: potency means the concentration at half of the fitted maximal effect
# How it was run: as §1
# [3] = qHTS of pediatric cancer cell lines to identify multiple opportunities for drug repurposing: Confirmatory screen for Rh30 cells (AID 1347126); further: nearly all actives have a fitted effect of over 55% in size; further: potency means the concentration at half of the fitted maximal effect
# How it was run: as §1
# [4] = qHTS of pediatric cancer cell lines to identify multiple opportunities for drug repurposing: Confirmatory screen for Saos-2 cells (AID 1347127); further: nearly all actives have a fitted effect of over 60% in size; further: potency means the concentration at half of the fitted maximal effect
# How it was run: as §1
# [5] = qHTS of pediatric cancer cell lines to identify multiple opportunities for drug repurposing: Confirmatory screen for OHS-50 cells (AID 1347128);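 further: compound exposure lasted 48 h at 37 degrees C; nearly all actives have a fitted effect of over 55% in size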; further: potency means the concentration at half of the fitted maximal effect
# How it was run: as §1
# [6] = target: N-terminal Xaa-Pro-Lys N-methyltransferase 1 (Homo sapiens) (UniProt Q9BV86); assay: qHTS Assay for Inhibitors of N-terminal methyltransferase 1 (NTMT1): LOPAC validation of the NTMT1 SAHH-coupled ThioGlo3 Assay (AID 1347143);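 further: SAH from peptide methylation measured as thiol fluorescence via SAHH coupling and ThioGlo3; nearly all actives have a fitted effect of over 70% in size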; further: potency means the concentration at half of the fitted maximal effect
# Chain of N-terminal Xaa-Pro-Lys N-methyltransferase 1 (Homo sapiens) (Q9BV86 whole entry, looked up): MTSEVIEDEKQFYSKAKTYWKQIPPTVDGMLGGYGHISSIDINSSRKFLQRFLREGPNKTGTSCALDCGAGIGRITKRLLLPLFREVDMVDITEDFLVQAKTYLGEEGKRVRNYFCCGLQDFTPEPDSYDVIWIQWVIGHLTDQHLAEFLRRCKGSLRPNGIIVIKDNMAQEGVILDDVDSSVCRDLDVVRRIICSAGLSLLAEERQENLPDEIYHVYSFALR
# How it was run: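 Steps: dispense 125nM NTMT1; pin-transfer test compounds at several concentrations, with 1uM RCC1-6 peptide as control; incubate 1 min; start with reagent holding 100uM SAM, 10uM SAHH, 15uM ThioGlo3; read at 0 and 30 min.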
# [7] = qHTS of pediatric cancer cell lines to identify multiple opportunities for drug repurposing: Confirmatory screen for U-2 OS cells (AID 1347122); further: nearly all actives have a fitted effect of over 65% in size; further: potency means the concentration at half of the fitted maximal effect
# How it was run: as §1
# [8] = qHTS of pediatric cancer cell lines to identify multiple opportunities for drug repurposing: Confirmatory screen for SK-N-SH cells (AID 1347129);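 further: cells exposed to compound for 48 h before viability read; nearly all actives have a fitted effect of over 60% in size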; further: potency means the concentration at half of the fitted maximal effect
# How it was run: as §1
# [9] = qHTS of pediatric cancer cell lines to identify multiple opportunities for drug repurposing: Confirmatory screen for RD cells (AID 1347124);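 further: cells exposed to compound for 48 h before viability readout; nearly all actives have a fitted effect of over 65% in size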; further: potency means the concentration at half of the fitted maximal effect
# How it was run: as §1
# Furin (Homo sapiens) = Furin (Homo sapiens) (UniProt P09958); assay: Furin counterscreen qHTS for Zika virus inhibitors (AID 1347149);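 further: purified recombinant full-length human furin enzyme at 5 nM; fluorescence gain from furin cutting a BOC-RVRR-AMC peptide substrate over 15 min; top concentration of the series differs between compounds; nearly all actives have a fitted effect of over 70% in size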
# Chain of Furin (Homo sapiens) (P09958 whole entry, looked up): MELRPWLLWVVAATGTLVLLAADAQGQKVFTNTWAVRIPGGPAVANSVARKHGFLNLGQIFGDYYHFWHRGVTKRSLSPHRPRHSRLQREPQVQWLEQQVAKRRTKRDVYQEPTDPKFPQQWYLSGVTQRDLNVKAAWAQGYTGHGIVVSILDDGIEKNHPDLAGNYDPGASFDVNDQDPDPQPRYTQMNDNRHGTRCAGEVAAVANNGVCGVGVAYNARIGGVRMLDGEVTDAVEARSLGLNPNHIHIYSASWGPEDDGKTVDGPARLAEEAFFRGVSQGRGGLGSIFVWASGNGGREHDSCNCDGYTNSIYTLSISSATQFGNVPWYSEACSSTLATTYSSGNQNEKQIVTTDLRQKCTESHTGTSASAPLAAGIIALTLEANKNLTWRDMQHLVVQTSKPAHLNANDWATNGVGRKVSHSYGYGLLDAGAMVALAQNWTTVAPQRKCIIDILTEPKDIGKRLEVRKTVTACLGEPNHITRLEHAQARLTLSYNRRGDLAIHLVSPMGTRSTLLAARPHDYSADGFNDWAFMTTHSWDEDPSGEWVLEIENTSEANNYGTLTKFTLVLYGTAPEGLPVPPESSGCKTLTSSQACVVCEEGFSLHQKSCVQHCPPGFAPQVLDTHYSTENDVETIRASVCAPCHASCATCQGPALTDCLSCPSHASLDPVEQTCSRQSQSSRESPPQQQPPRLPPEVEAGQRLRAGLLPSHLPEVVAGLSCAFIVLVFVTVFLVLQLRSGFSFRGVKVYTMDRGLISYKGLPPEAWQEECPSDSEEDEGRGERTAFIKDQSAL
# How it was run: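 Counterscreen measures cleavage of 2 microM BOC-RVRR-AMC, below its ~15 microM Km, by 5 nM full-length human furin at pH 7.0 after a 15-min compound preincubation. Inhibition derives from the 15-min fluorescence increase at 37C.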
smiles,measurement,setting,value
O=c1[nH]c2ccccc2n1CCCN1CCC(n2c(=O)[nH]c3cc(Cl)ccc32)CC1,Potency,[1],16500 nM (active)
same,Potency,[2],9270 nM (active)
same,Potency,[3],7370 nM (active)
same,Potency,[4],10.4 µM (active)
same,Potency,[5],13100 nM (active)
same,Potency,[6],inactive
Cc1sc2c(c1C)C(c1ccc(Cl)cc1)=N[C@@H](CC(=O)OC(C)(C)C)c1nnc(C)n1-2,Potency,[7],inactive
same,Potency,[1],inactive
same,Potency,[8],inactive
CC(C)CC(N(C)C)C1(c2ccc(Cl)cc2)CCC1 (stereo not drawn),Potency,[1],inactive
same,Potency,[2],20800 nM (active)
same,Potency,[8],inactive
CCn1cc(C(=O)O)c(=O)c2ccc(C)nc21,Potency,[6],inactive
C[C@@H]1[C@@H](C(=O)C[C@H]2O[C@@H]3O[C@]4(C)CC[C@@H]5[C@H](C)CC[C@@H]([C@H]2C)[C@@]35OO4)O[C@@H]2O[C@]3(C)CC[C@H]4[C@H](C)CC[C@@H]1[C@@]24OO3,Potency,[1],928 nM (active)
same,Potency,[9],737 nM (active)
same,Potency,[2],inactive
same,Potency,[3],13100 nM (active)
Cn1c(CCCC(=O)O)nc2cc(N(CCCl)CCCl)ccc21,Potency,[9],inactive
same,Potency,[2],inactive
same,Potency,[5],inactive
same,Potency,[8],inactive
same,Potency,[6],56200 nM (active)
NCC(CC(=O)O)c1ccc(Cl)cc1 (stereo not drawn),Potency,[6],inactive
C=C(C)[C@H]1Cc2c(ccc3c2O[C@@H]2COc4cc(OC)c(OC)cc4[C@@H]2C3=O)O1,Potency,[7],inactive
same,Potency,[9],inactive
same,Potency,[3],inactive
same,Potency,[5],1470 nM (active)
Cc1ccc(S(=O)(=O)N[C@@H](CCCCN)C(=O)CCl)cc1,Potency,[6],56200 nM (active)
O=P1(NCCCl)OCCCN1CCCl (stereo not drawn),Potency,[7],inactive
same,Potency,[1],inactive
same,Potency,[9],inactive
same,Potency,[2],inactive
same,Potency,[3],inactive
same,Potency,[5],inactive
same,Potency,[8],inactive
Cn1cc(C2=C(c3cn(C4CCN(Cc5ccccn5)CC4)c4ccccc34)C(=O)NC2=O)c2ccccc21,Potency,[7],inactive
same,Potency,[5],inactive
same,Potency,[8],inactive
C[C@H]1O[C@@H](O[C@H]2[C@@H](O)C[C@H](O[C@H]3[C@@H](O)C[C@H](O[C@H]4CC[C@@]5(C)[C@H](CC[C@@H]6[C@@H]5CC[C@]5(C)[C@@H](C7=CC(=O)OC7)CC[C@]65O)C4)O[C@@H]3C)O[C@@H]2C)C[C@H](O)[C@@H]1O,Potency,[7],165 nM (active)
same,Potency,[1],73.7 nM (active)
same,Potency,[9],104 nM (active)
same,Potency,[3],329 nM (active)
same,Potency,[4],1.04 µM (active)
same,Potency,[8],148 nM (active)
same,Potency,Furin (Homo sapiens),inactive
C[C@@H]1O[C@@H](O[C@H]2C[C@@H](O)[C@]3(CO)[C@H]4[C@H](O)C[C@]5(C)[C@@H](C6=CC(=O)OC6)CC[C@]5(O)[C@@H]4CC[C@]3(O)C2)[C@H](O)[C@H](O)[C@H]1O,Potency,[7],131 nM (active) and 89.1 nM (active)
same,Potency,[1],46.5 nM (active) and 39.8 nM (active)
same,Potency,[9],117 nM (active)
same,Potency,[3],165 nM (active)
same,Potency,[4],369 nM (active) and 657 nM (active)
same,Potency,[5],92.8 nM (active)
same,Potency,[8],132 nM (active) and 79.4 nM (active)
same,Potency,[6],inactive
same,Potency,Furin (Homo sapiens),inactive
NCC1(CC(=O)O)CCCCC1,Potency,[6],inactive
C[C@@H]1[C@@H](CC(C[C@H]2O[C@@H]3O[C@]4(C)CC[C@@H]5[C@H](C)CC[C@@H]([C@H]2C)[C@@]35OO4)C[S+](=O)([O-])c2ccc(COC(=O)N(C)C)cc2)O[C@@H]2O[C@]3(C)CC[C@H]4[C@H](C)CC[C@@H]1[C@@]24OO3 (stereo partly drawn),Potency,[1],82.7 nM (active)
same,Potency,[3],4650 nM (active)
same,Potency,[5],233 nM (active)
N[C@@H](Cc1ccc(N(CCCl)CCCl)cc1)C(=O)O,Potency,[5],26100 nM (active)
same,Potency,[8],18700 nM (active)
Cc1cccc(C)c1NC(=O)CN1CCCC1=O,Potency,[6],inactive
COC[C@@H](NC(C)=O)C(=O)NCc1ccccc1,Potency,[2],inactive
same,Potency,[4],inactive
same,Potency,[5],inactive
same,Potency,[8],inactive
CC(=O)[C@H]1CC[C@H]2[C@@H]3CC[C@H]4C[C@H](O)CC[C@]4(C)[C@H]3C(=O)C[C@]12C,Potency,[6],inactive
CC[C@@H](CO)NC(=O)[C@@H]1C=C2c3cccc4[nH]cc(c34)C[C@H]2N(C)C1,Potency,[6],25100 nM (active)
COc1ccc(C(CN(C)C)C2(O)CCCCC2)cc1 (stereo not drawn),Potency,[6],inactive
